# Screening data from PubChem BioAssay.
# Only some compounds are listed: those with a hit (about 4.6% of all), similar ones and a draw of the others.
# SKKanGAS inh – SKKanGAS growth inhibition | S. pyogenes SKKanGAS, kanamycin growth, BacTiter-Glo, 6 h | inhibition, % at 7.5 µM | 1.3% of 300,000 active | AID 1662;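 active = mean replicate score, as percent of positive control median, at least 50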;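 also: strain carries kanamycin resistance gene driven by streptokinase promoter and grows in 40 µg/ml kanamycin; loss of luminescence reflects streptokinase promoter inhibition or plain growth inhibition; 0% = median of DMSO wells and 100% = positive control at its reference dose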
# PfHsp90 set2 – reduces growth (ATP signal) of yeast expressing P. falciparum Hsp90; 0.32% of 310,000 active; inhibition, % at 9.4 µM; S. cerevisiae expressing PfHsp90, BacTiter-Glo ATP, 48 h; yeast lacking PDR1 and PDR3 efflux regulators;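 active = every replicate shows inhibition above about 80%, whatever the replicate mean, limit read from the data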;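 also: 0% = DMSO neutral controls and 100% = 20 µM radicicol positive controls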
# tim10-1 inh – growth inhibitors of tim10-1 mutant yeast; inhibition, % at 20 µM; S. cerevisiae tim10-1 ts strain growth, BacTiter-Glo, 24 h; AID 463190; 2.2% of 330,000 active;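 active = inhibition of at least 40%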;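 also: mutant grown at 25 °C; 0% = DMSO wells with yeast and 100% = wells holding no yeast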
# TIM10 inh – TIM10 yeast growth inhibition; S. cerevisiae TIM10 strain growth, BacTiter-Glo luminescence, 24 h; 1.4% of 330,000 active; inhibition, % at 10 µM; AID 463195;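 active = inhibition of 40% or more at the single tested concentration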;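 also: wild-type TIM10 isogenic control strain grown at permissive 25 °C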
# NLRP3 yeast inh – blocks the NALP3 inflammasome reconstituted in yeast | Yeast reconstituted NLRP3/ASC/caspase-1, beta-gal luminescence, 24 h | inhibition, % at 10 µM | 0.39% of 330,000 active | AID 2825;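 active = inhibition of 50% or more; inactive = inhibition below 50%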;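 also: plate controls were induced DMSO wells for no effect and uninduced yeast grown without galactose for full effect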
# tim23-1 inh – inhibits growth of tim23-1 mutant yeast. S. cerevisiae tim23-1 growth, BacTiter-Glo luminescence, 24 h. inhibition, % at 20 µM. 1.3% of 330,000 active;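 active = growth inhibition of the mutant yeast at or above 50%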;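 also: temperature-sensitive mutant grown at 25 °C; plate controls were DMSO-treated mutant yeast for no effect and medium wells lacking yeast for full effect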
# NALP3 yeast conf – NALP3 inhibition confirmation in yeast; 81% of 1,300 active; inhibition, % at 10 µM; shares compounds with NLRP3 yeast inh; yeast expressing human NALP3, luminescence; in the data active = inhibition above about 48%
# Casp1 ASC ctr – caspase-1-ASC yeast counter-screen hit. shares compounds with NLRP3 yeast inh. yeast expressing Caspase-1-ASC, luminescence counter screen. inhibition, % at 10 µM. 66% of 1,000 active. AID 488784
# NALP3 retest – confirmation retest of NALP3 inhibitors in yeast | yeast expressing human NALP3, luminescence read-out | shares compounds with NLRP3 yeast inh | inhibition, % at 10 µM | 53% of 1,000 active
# * hit, by the source's call; nt = no result given. Rule as the data show it, unless noted: active = inhibition above about 50%; inactive = the rest.
SMILES,SKKanGAS inh,PfHsp90 set2,tim10-1 inh,TIM10 inh,NLRP3 yeast inh,tim23-1 inh,NALP3 yeast conf,Casp1 ASC ctr,NALP3 retest
Cc1ccc(Nc2nc3nonc3[nH]c2=O)cc1C,26,5,-23,-5,16,-11,nt,nt,nt
Cc1cc(C)c2nc(-c3ccccn3)cc(C(=O)Nc3ccc(S(=O)(=O)Nc4cc(C)on4)cc3)c2c1,42,2,25,15,-16,19,nt,nt,nt
CCOC(=O)c1cnc(SC)nc1N1CCCC1,-9,31,-22,-20,56*,2,52*,56*,42
Cc1cccc(N(CC(=O)NC2CCCCC2)C(=O)CCC(=O)Nc2nccs2)c1,-3,16,-9,17,6,14,nt,nt,nt
CCOc1ccc(CC(=O)NNC(=S)NC)cc1Br,-4,nt,2,-1,18,10,nt,nt,nt
Clc1cc2nc3ccccn3c2cc1Cl,8,11,12,17,67*,30,30,nt,nt
Clc1ccc(Cl)c(-c2nn3c(COc4ccccc4)nnc3s2)c1,3,-14,36,2,-14,6,nt,nt,nt
CCOC(=O)Cc1csc(NC(=O)c2ccc(Cl)s2)n1,-4,27,-12,-14,63*,41,73*,75*,71*
CCCNC(=O)CN1CCN(S(=O)(=O)c2ccc(Br)s2)CC1,nt,-16,5,1,9,28,nt,nt,nt
Cc1ccc(CNC(=O)C(=O)NCC2CCCN2S(=O)(=O)c2cccs2)cc1 (configuration not stated),-4,-14,0,-13,15,-3,nt,nt,nt
N#Cc1nc(COc2ccc(Br)cc2)oc1N1CCCC1,-6,nt,22,-14,54*,32,62*,50*,41
CC(=O)N1CC(C)Oc2ccc(S(=O)(=O)NC(CC(=O)O)c3ccc(C)cc3C)cc21 (configuration not stated),0,3,-13,1,8,-4,nt,nt,nt
O=C(Nc1cc(Cl)ccc1O)c1cc(-c2ccco2)on1,-3,-3,-33,5,50*,6,66*,39,39
Nc1cc(N2CCCCC2)c([N+](=O)[O-])cc1Cl,-1,12,-4,-10,51*,35,9,nt,nt
N#Cc1ccc(NC(=O)Nc2ccc(Cl)cc2)cc1,55*,-6,23,27,72*,14,57*,48,60*
O=C(NNC(=O)c1c(O)c2ccccc2[nH]c1=O)c1ccccc1Br,9,11,-23,20,57*,33,72*,47,47
CCCSc1nnc(Sc2nnnn2-c2ccccc2)s1,3,-34,25,-17,58*,39,66*,60*,46
CC(C(=O)NCCC1=CCCCC1)c1ccc([N+](=O)[O-])cc1 (configuration not stated),6,14,17,-6,51*,-14,61*,48,29
Clc1ccccc1N=C1NN=C(c2cccs2)CS1,-1,nt,27,19,52*,38,71*,59*,50
C[C@H](NC(=O)c1[nH]cnc1C(=O)Nc1ccc(Cl)cc1)C(=O)OC(C)(C)C,23,-29,17,11,58*,37,65*,30,25
COC(=O)N/N=C/c1ccc([N+](=O)[O-])o1,4,-10,20,6,-2,22,nt,nt,nt
COc1ccc(CN2C(=O)c3ccccc3C(/C=N\OCc3ccc(F)cc3)C2=O)cc1 (configuration not stated),24,-50,14,7,13,17,nt,nt,nt
O=S(=O)(c1ccc(Cl)cc1)c1snnc1-c1ccccc1,15,49,13,-6,61*,31,72*,74*,66*
CCn1c(COc2ccc(C)cc2)nc2ccccc21,6,-4,29,1,65*,41,79*,nt,nt
CCCC1CCC(c2ccc(OCC)cc2)=CC1=O (configuration not stated),-6,16,-5,-13,52*,9,62*,40,50
SMILES,SKKanGAS inh,PfHsp90 set2,tim10-1 inh,TIM10 inh,NLRP3 yeast inh,tim23-1 inh,NALP3 yeast conf,Casp1 ASC ctr,NALP3 retest
CC1=NN(c2ccccc2)C(=O)/C1=C/c1cccc(C)c1,3,24,14,20,6,35,nt,nt,nt
COC(=O)C(C)Nc1cccc(Br)c1 (configuration not stated),-6,-12,-1,-2,-5,-1,nt,nt,nt
CCCc1nc(SCc2cccnc2)c2c(=O)n(C)c(=O)n(C)c2n1,-8,15,-11,-19,54*,35,66*,57*,47
CC(C)(C)c1ccc(C(=O)NNc2ccc(F)cc2F)cc1,-6,3,12,14,53*,27,44,nt,nt
CC(C)OC(=O)CSc1nnc(-c2cnccn2)n1Cc1ccco1,-11,23,9,9,6,11,nt,nt,nt
FC(F)(F)c1cc(CCN2C(=S)NC[C@@H]2Cc2ccccc2)cc(C(F)(F)F)c1,16,-22,19,12,36,22,nt,nt,nt
COc1ccc(CNC(=S)NC2CCCC2)cc1,2,12,7,15,13,12,nt,nt,nt
O=C(O/N=C(\c1ccccc1)c1ccccn1)c1ccc(Cl)c(Cl)c1,7,11,34,13,2,5,nt,nt,nt
O=C(Nc1ccc(F)cc1)c1ccc(Br)c(S(=O)(=O)N2CCOCC2)c1,0,-8,13,-1,6,13,nt,nt,nt
COc1ccccc1Nc1nc(-c2sc(N)nc2C)cs1,23,-8,13,7,3,8,nt,nt,nt
CCC(NC(=O)NC1CCCCC1)c1ccccc1 (configuration not stated),3,0,22,2,-9,17,nt,nt,nt
CC(=O)N1CCCC(N2CCN(c3cccc(C(F)(F)F)c3)CC2)C1 (configuration not stated),2,2,-23,-4,9,1,nt,nt,nt
O=C(Nc1ccc2c(c1)OCO2)c1cccc(Cl)c1,-1,27,9,32,56*,43,58*,62*,61*
NS(=O)(=O)c1ccc(N=Nc2ccc(O)c3ncccc23)cc1,11,40,19,6,37,30,nt,nt,nt
Nc1ccc(C#Cc2ccc3sc4ccccc4c(=O)c3c2)cc1,2,21,19,26,31,23,nt,nt,nt
Nc1c2c(=O)oc(-c3ccccc3)cc2nn1-c1ccccc1,10,-20,14,24,51*,36,68*,54*,25
O=C(c1ccc(Br)cc1)c1sc(N2CCOCC2)nc1-c1ccccc1,-5,nt,0,-8,27,-2,nt,nt,nt
O=C(CN1CCN(Cc2cccc(F)c2)CC1)Nc1ccccc1F,-3,-17,8,1,17,3,nt,nt,nt
